AF4-AF9 inh = inhibitors of AF4 peptide binding to AF9, primary screen, biochemical, AlphaScreen, biotin-AF4 peptide, FLAG-AF9, single point. Protein AF-9 (Homo sapiens), P42568. inhibition, % at 10 µM. 350,000 tested, 0.47% active;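 active means every replicate reaching a set inhibition limit, whatever the replicate mean, cut at about 25% in these data; inconclusive means mean inhibition reaches that limit but some replicates miss it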;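 further: 0% = plate neutral control median and 100% = total signal loss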
Wnt act = Wnt/beta-catenin pathway activators, primary screen, cell-based, plate reader, single point. Wnt/beta-catenin reporter cell assay, activator. activation, % at 9.35 µM. 300,000 tested, 1.2% active. AID 743398, 2014; in the data active means activation above about 30%, passing the limit was not always enough; inconclusive means no clear call, values can overlap the other calls;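 further: 0% = neutral control wells and 100% = positive control wells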
esBAF inh = Bmi1 luciferase reporter increase in mESCs, primary screen, esBAF inhibitor project, mouse ES cells, Bmi1 luciferase knock-in, single point. 24 h; 100% = twice the neutral-well signal. reporter increase, % at 12.5 µM. 350,000 tested, 2% active. AID 602393, 2012; in the data active means activation above about 40%; inconclusive means no clear call, values can overlap the other calls;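 further: 0% = median of the plate's neutral control wells and 100% = double that signal; a rise in the Bmi1 reporter signal indicates esBAF inhibition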
SMARCA2 act = SMARCA2 (BRM) function activators, primary screen, cell-based, luminescence, high throughput | MG213 cells, MMTV-luciferase reporter, dexamethasone, overnight | activation, % at 9.1 µM | AID 652017, 2013 | 370,000 tested, 1% active; in the data active means activation above about 7.8%;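 further: 0% = vehicle wells and 100% = reference activator wells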
MITF act = activators of MITF-driven TRPM1 promoter reporter, primary screen, cell-based, SK-MEL-5, luciferase, single point. SK-MEL-5 TRPM1-promoter luciferase, 24 h; % of positive control, neutral wells = 0. activation, % at 12.5 µM. 300,000 tested, 0.75% active. AID 588334, 2011;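 active means mean activation of at least 80% with every replicate also reaching 80%; inconclusive means mean reaches 80% but some replicate falls short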;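 further: 0% = neutral control wells and 100% = parthenolide positive control wells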
FGF22 binding = binders of human FGF22 protein, primary screen, FGF22 synaptogenesis inhibitor project, biophysical, thermal shift, single point. recombinant FGF22 thermal shift, SYPRO orange fluorescence; percent of sucrose octasulfate shift, DMSO zero. 340,000 tested, 1.5% active. activity (Tm shift, normalised), % at 9.99 µM;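 active means mean Tm shift, scaled 0 neutral to 100 positive control, at about 1.3% or above, every replicate too, limit read from the data; inconclusive means no clear call, values can overlap the other calls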
Target sequence (Q9HCT0 whole entry, looked up): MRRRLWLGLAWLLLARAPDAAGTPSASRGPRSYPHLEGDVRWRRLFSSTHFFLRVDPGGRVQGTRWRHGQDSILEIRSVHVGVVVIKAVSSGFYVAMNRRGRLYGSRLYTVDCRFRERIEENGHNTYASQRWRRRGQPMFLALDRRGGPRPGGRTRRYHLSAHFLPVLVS
* = called active by the depositor; ? = inconclusive; / = no result shown. In the library only some 4.3% were active in any assay of this set; here they are far more common.

SMILES	AF4-AF9 inh	Wnt act	esBAF inh	SMARCA2 act	MITF act	FGF22 binding
Clc1ccc(-c2csc(N3CCN(c4ccccc4)CC3)n2)cc1	/	/	-1	-2	8	/
Cc1cc(C(=O)Nc2cccnc2)cs1	/	/	2	0	12	/
COc1ccc(NC(=O)N(C)C[C@@H]2OCCCC[C@H](C)Oc3ccc(NS(C)(=O)=O)cc3C(=O)N([C@H](C)CO)C[C@@H]2C)cc1	-4	/	8	/	/	0
O=C(Nc1nc2ccccc2s1)c1ccc(F)cc1	0	47*	10	2	29	0
COc1ccc(C(=O)Nc2cc3c(cc2Cl)OCCCO3)cc1	/	/	59*	5	77	/
COc1ccc(C)cc1NC(=O)NCc1ccco1	1	-1	/	5	4	0
CC(=O)N(C)c1ccc(N=Nc2c(C)[nH]n(C(N)=S)c2=O)cc1	0	51*	/	6	32	0
C=CCn1c(CC(=O)OC)csc1=Nc1ccc(C(C)=O)cc1	-12	-1	55*	2	52	0
CCC(=O)Nc1ccc2c(c1)OC[C@H](C)N(C(=O)c1cccnc1)C[C@@H](C)[C@H](OC)CN(C)C2=O	-11	/	-2	/	/	0
Cc1noc(C)c1COc1ccccc1C(=O)N(C)Cc1ccco1	-6	38*	-1	0	-1	0
O=C(Nc1ncc(Cc2ccccc2Cl)s1)C1CCCO1 (stereo not drawn)	/	10	71*	4	73	/
COc1ccc(C#Cc2cnc3c(c2)C(=O)N([C@H](C)CO)C[C@H](C)[C@H](CN(C)CC2CCCC2)O3)cc1	4	/	3	/	/	0
CC(C)Sc1nnc(Nc2ccccc2)s1	/	-3	43*	5	77	/
O=C(COC(=O)/C=C/c1ccccc1[N+](=O)[O-])Nc1ccc(S(=O)(=O)N2CCOCC2)cc1	4	-4	-3	0	-10	43*
CC(C)CC#Cc1ccc([C@H]2[C@@H](CO)N3C(=O)CN(C(=O)c4cnccn4)C[C@@H]23)cc1	2	/	/	/	/	/
C/C(=N\NC(=O)c1ccccc1)c1ccccc1Br	3	?	/	7	42	0
C[C@@H]1CCCCO[C@H](CN(C)C(=O)c2ccccc2)[C@@H](C)CN([C@H](C)CO)C(=O)c2cc(NS(=O)(=O)c3cn(C)cn3)ccc2O1	-3	/	4	/	/	/
COc1ccc(N=CC2=C(O)CC(C)(C)CC2=O)cc1	/	/	49*	7	32	/
Cn1cnc(CCNC(=O)[C@@H]2[C@@H](CO)[C@@H]3Cn4c(cccc4=O)[C@@H]3N2C(=O)Nc2ccccc2)c1	0	/	5	/	/	0
CC(C)(c1ccccc1)c1ccc(OCc2ccc(C(=O)O)o2)cc1	-1	38*	-2	4	88*	0
CCNC(=O)c1ccc(CSc2nc3ccccc3s2)cc1	1	16	/	0	60	0
CCOC(=O)C1(CC2CC2)CCN(Cc2cn[nH]c2-c2ccccc2)CC1	-1	3	/	-1	0	43
O=C(C[C@H]1CC[C@H]2[C@@H](COC[C@H](O)CN2S(=O)(=O)c2ccc(F)cc2)O1)N[C@H]1CCN(Cc2ccccc2)C1	6	/	2	/	/	0
O=C(Cc1csc(Nc2nc(=S)[nH]c3ccccc23)n1)NCc1ccc(Cl)cc1	0	-5	-7	/	-13	0
Cc1nn(C)cc1/C=C/C(=O)c1cccs1	/	90*	65*	4	/	/
SMILES	AF4-AF9 inh	Wnt act	esBAF inh	SMARCA2 act	MITF act	FGF22 binding
CCC(=O)N1[C@@H](CO)[C@@H](c2ccc(-c3cccnc3)cc2)[C@@H]1CN(CC)C(C)=O	1	/	-4	/	/	0
Cc1ccc(N2C(=O)c3ccccc3NC2C(C)Cc2ccc3c(c2)OCO3)cc1 (stereo not drawn)	/	/	52*	0	/	/
N=C1SC(c2ccccc2)C(=O)N1c1ncc(Cc2ccccc2)s1 (stereo not drawn)	?	-4	/	0	-13	0
C[C@H](CO)N1C[C@H](C)[C@@H](CN(C)CC2CCCCC2)Oc2ccc(NC(=O)Nc3ccc4c(c3)OCO4)cc2C1=O	13	/	-9	/	/	0
Nc1[nH]c(C(=O)c2ccc(Br)cc2)c(-c2cccc3ccccc23)c1C(=O)NCCc1c[nH]c2ccccc12	4	-6	/	-5	/	42
COc1ccc(C(O)c2nc(-c3cccc(CO)c3)cs2)cc1 (stereo not drawn)	-3	0	5	-5	/	0
Cc1cc(/C=N/N2CCN(C)CC2)c(C)n1-c1ccccc1F	18	-9	/	-1	16	44*
CC(C)c1ccc(OCc2nc(-c3ccccn3)no2)c(Br)c1	/	76*	25	1	79	/
C[C@H](CO)N1C[C@H](C)[C@H](CN(C)CC2CC2)OCCCC[C@H](C)Oc2ccc(NC(=O)Nc3ccc4c(c3)OCO4)cc2C1=O	36*	/	2	/	/	0
CN1CCCN(C(=O)c2cc(-c3cccc4ccccc34)nc3ccccc23)CC1	2	47*	-4	-3	8	1
CCOC(=O)c1ccc(-c2ccc(CO)o2)cc1	/	45*	38	6	/	/
O=C(Nc1ccc(N2CCCCC2)c(Cl)c1)c1cccnc1	/	13	49*	-1	69	/
CCOc1ccc(-c2nnc(SCC(=O)N3CCCC3)o2)cc1	1	3	53*	0	28	0
CO[C@H]1CN(C)C(=O)c2ccc(NC(=O)c3cnccn3)cc2OC[C@H](C)N(CCc2ccccc2)C[C@@H]1C	5	/	-7	/	/	0
CCOC(=O)c1c(C)[nH]c(C(=O)OCC(=O)c2ccccc2)c1C	1	49*	45*	5	122*	0
O=[N+]([O-])c1ccccc1-c1cc(-c2ccccc2O)n[nH]1	/	36*	55*	3	45	/
COc1cccc([C@@H](NC(=O)C(F)(F)F)[C@@H]2CCCC=C2c2ccccc2)c1	/	-2	/	-1	/	0
CCC(=O)Nc1ccc2c(c1)nc(CCNC(=O)c1ccco1)n2C	-4	-1	-2	-1	0	0
O=C(Nc1ccc(F)cc1)/C(Cl)=C/c1ccccc1	3	18	48*	7	84*	0
CC1(C(=O)NS(=O)(=O)c2ccc(C#N)cc2)CCN1C(=O)c1cccc(F)c1 (stereo not drawn)	-4	49*	-2	-3	/	0

Screening results: PubChem BioAssay, several laboratories
